Source: PubChem (several laboratories)
SRC1 inh: human NCOA1 inhibition; Q15788; HEK293 GAL4-SRC1 luciferase reporter, luminescence; inhibition, % at 3.6 µM; 360,000 compounds, 0.12% hits; AID 588354;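 active = inhibition above the campaign mean plus 3 SD, with each screening campaign given its own cutoff, cut at about 60% in these data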;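 also: 0% = DMSO treated cells and 100% = gossypol at 36 µM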
SRC3 inh: human NCOA3 inhibition. 360,000 compounds, 0.17% hits. inhibition, % at 3.6 µM. Q9Y6Q9. HEK293 GAL4-SRC3 luciferase reporter, luminescence;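 active = inhibition above a per-campaign cutoff, the mean of all compounds plus 3 SD, cut at about 60% in these data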;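 also: 0% = DMSO-treated cells and 100% = gossypol-treated cells at 36 µM; higher means less SRC3-driven luciferase light from the GAL4 reporter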
SRC2 inh: human SRC2 (NCOA2) inhibition | HEK293 GAL4-SRC2 luciferase reporter, luminescence | inhibition, % at 9 µM | 370,000 compounds, 0.17% hits | Q15596 | AID 651957;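 active = inhibition above the mean inhibition of all tested compounds plus 3 SD, set per campaign, cut at about 52% in these data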;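 also: 0% = DMSO treated cells and 100% = cells given Gossypol at 36 µM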
Gli-Sufu antag: blocks Gli-Sufu signaling in a luciferase reporter | Sufu-KO-LIGHT fibroblasts, Gli luciferase reporter luminescence | inhibition, % at 5 µM | 340,000 compounds, 0.74% hits | AID 588413;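 active = inhibition above about 55%, limit read from the data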;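 also: 0% = DMSO-treated cells and 100% = wells with medium but no cells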
NR2F2 inh: NR2F2 (human) inhibition, primary screen | P24468 | HEK293T NGFI-A luciferase reporter, luminescence | inhibition, % at 8.6 µM | 370,000 compounds, 0.7% hits | AID 686940;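 active = inhibition above a per-plate cutoff, mean inhibition of test wells between control levels plus 3 SD, cut at about 38% in these data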;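 also: cells cotransfected with COUP-TFII expression vector driving the NGFI-A reporter; 0% = median of COUP-TF2 test wells and 100% = reporter-only cells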
LRH-1 inv ag: inverse agonists of human LRH-1 (NR5A2); O00482; HEK293T StAR-luciferase reporter, LRH-1 transfected, 24 h; inhibition, % at 3.6 µM; 360,000 compounds, 0.13% hits;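 active = inhibition above the mean inhibition of all tested compounds plus 3 SD, cut at about 73% in these data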;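 also: 0% = DMSO wells and 100% = reporter-only cells lacking LRH-1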
Target sequence (O00482 whole entry, looked up): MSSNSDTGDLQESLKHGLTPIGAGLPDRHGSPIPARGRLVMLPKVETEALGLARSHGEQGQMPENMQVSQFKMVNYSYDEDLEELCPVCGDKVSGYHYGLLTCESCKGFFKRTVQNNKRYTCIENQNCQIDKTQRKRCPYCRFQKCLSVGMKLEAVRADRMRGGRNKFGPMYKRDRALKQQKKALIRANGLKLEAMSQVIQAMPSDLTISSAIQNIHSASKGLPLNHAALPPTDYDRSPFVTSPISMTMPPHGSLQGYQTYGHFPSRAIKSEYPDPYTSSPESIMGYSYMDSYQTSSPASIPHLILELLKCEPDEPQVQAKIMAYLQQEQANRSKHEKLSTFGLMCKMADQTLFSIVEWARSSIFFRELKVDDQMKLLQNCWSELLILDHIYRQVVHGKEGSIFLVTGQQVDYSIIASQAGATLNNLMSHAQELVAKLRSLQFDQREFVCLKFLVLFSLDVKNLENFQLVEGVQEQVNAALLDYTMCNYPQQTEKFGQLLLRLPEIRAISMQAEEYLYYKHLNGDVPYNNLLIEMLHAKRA
VP16 Luc counter: counter-screen for COUP-TFII antagonists: inhibitors of VP16; 2,500 compounds, 25% hits; HEK293 Gal4-VP16 luciferase reporter, luminescence; AID 687007; inhibition, % at 8.5 µM; shares compounds with NR2F2 inh; in the data active = inhibition above about 13%
COUP-TFII conf: COUP-TFII (NR2F2) inhibition, confirmation assay. HEK293 NGFI-A luciferase reporter, luminescence. 2,500 compounds, 45% hits. shares compounds with NR2F2 inh. inhibition, % at 8.5 µM;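 active = mean inhibition over three repeats above a set limit taken from the earlier primary screen, cut at about 38% in these data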;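 also: 100% = cells given the luciferase reporter alone without the COUP-TF2 vector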
The depositor's hits bear a star; . = no result given. Shown are actives, neighbours in structure and some others; about 1.3% of the full set was active somewhere.

SMILES	SRC1 inh	SRC3 inh	SRC2 inh	Gli-Sufu antag	NR2F2 inh	LRH-1 inv ag	VP16 Luc counter	COUP-TFII conf
CCCCC(NC(=O)Cc1c(C)c2cc3c4c(oc3cc2oc1=O)CCCC4)C(=O)O (centres undefined)	-0.4	3.5	-21.4	10.6	-3.6	-7.8	.	.
Oc1ccc2ccccc2c1N=Nc1ccccn1	8.2	13.3	24.1	54.9	24.7	25.1	.	.
CCc1ccc(C(=O)Nc2ccc(OC)c(S(=O)(=O)N3CCOCC3)c2)cc1	4.5	25.1	-18.7	-3.4	15.1	-0.8	.	.
Cc1occc1-c1nnc(SCC(=O)Nc2ccccn2)n1-c1ccccc1	.	.	5.7	.	12.7	.	.	.
Cc1ccc(-c2onc(C)c2C)cc1S(=O)(=O)N1CCOc2ccccc21	-0.4	23.8	27.9	45.2	58.8*	-3.2	-3.1	16.3
CCOC(=O)N1CCC(Nc2ncnc3c2cnn3-c2ccc(C)cc2C)CC1	31.0	26.3	25.9	3.9	58.8*	24.2	2.5	42.7*
Cc1ccc(OCCCC(=O)Nc2ccc(Cl)c(S(=O)(=O)N3CCOCC3)c2)cc1	16.9	19.7	26.8	1.3	56.9*	14.6	-5.3	36.4
Cc1cc(NNC(=O)c2cccc(C(F)(F)F)c2)nc2c1c(C)nn2C	12.5	20.1	24.1	25.1	49.5*	33.6	-1.6	43.4*
Cc1ccc2nc(NC(=O)c3ccccn3)sc2c1	-6.3	12.0	27.9	77.8*	58.2*	-7.4	9.7	27.6
COc1ccc(-n2c(SCC(=O)NC3CCCCCC3)nnc2-c2ccncc2)cc1	.	.	1.9	.	5.9	.	.	.
COC(=O)[C@]12C[C@H](CC(=O)NCCc3ccccc3OC)C(=O)N(Cc3ccco3)C1=C[C@H](C1CCCC1)O[C@@H]2C	.	.	-7.3	.	-1.4	.	.	.
O=C(CSc1cc(Cl)ccc1Cl)N/N=C/c1ccc[nH]1	.	.	.	.	55.7*	.	8.1	38.4*
COc1cc(CNc2ncnc3c2ncn3[C@H]2CN(Cc3ccc(-c4ccccc4)cc3)C[C@@H](CO)O2)cc(OC)c1OC	12.3	13.2	9.5	.	58.6*	33.0	3.7	48.3*
Cc1ccc(C2=NC(C(F)(F)F)(C(F)(F)F)c3c(n(-c4ccc(F)cc4)c(=O)[nH]c3=O)N2)cc1	-1.2	15.0	10.0	40.4	-4.9	13.1	.	.
Cc1cc(/C=C2/C(=O)NN(c3ccccc3)C2=O)c(C)n1-c1cccc(O)c1	21.8	25.7	-22.5	5.6	40.6*	-26.8	-62.5	39.2*
COC(=O)[C@]12C[C@H](CC(=O)N3CCCC3)C(=O)N(Cc3cccc4ccccc34)C1=C[C@H](C(C)C)O[C@@H]2C1CC1	.	.	2.0	.	17.8	.	.	.
COc1ccccc1NC(=O)Nc1ccc(Cl)c(S(=O)(=O)Nc2ccccc2OC)c1	4.7	2.8	3.2	-0.5	-15.9	6.9	.	.
c1ccc(-c2ccc(CNc3nc(-c4ccccn4)nnc3-c3ccccc3)cc2)cc1	.	.	.	.	55.1*	.	-1.9	18.4
CC(=O)N1c2ccccc2C(=O)NCC1C(=O)NC(C)(C)C (centres undefined)	.	.	-2.7	.	7.8	.	.	.
CC1(C)N=C(N)N=C(N)N1c1ccc(CCCCc2ccccc2)cc1	37.7	46.3	50.6	.	70.0*	80.1*	28.1*	62.4*
CC(=O)Nc1ccc(NS(=O)(=O)c2ccc(-c3cnc(C4CC4)o3)cc2)cc1	-36.1	9.4	14.7	-9.5	4.7	27.5	.	.
CCOC(=O)C1(Cc2ccccc2)CCN(Cc2ccnc3ccccc23)CC1	.	.	35.5	.	47.0*	.	4.3	38.5*
Cc1ccccc1CNC1CCC12CCC(c1ccccc1)CC2 (centres undefined)	.	.	.	.	-10.6	.	.	.
COc1ccc(NC(=O)C2Cc3c(-c4cccc(C(C)=O)c4)ccnc3O2)cc1OC (centres undefined)	29.1	7.1	19.5	.	75.0*	54.5	9.8	49.0*
NS(=O)(=O)c1ccc(Oc2ccc(S(N)(=O)=O)cc2)cc1	2.9	-7.9	7.5	18.7	8.1	-5.6	.	.
CC(=S)/C=C1\Sc2ccccc2N1C	8.0	-16.8	-0.6	12.9	-2.2	9.5	.	.
